Assay results published in PubChem BioAssay (NCI).
This is part of a sample that, as a whole, favours compounds with a hit. Of some 83,000 tested, about 20% had one in any assay.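 Testing used 96-well plates and a 48-hour single-concentration exposure. Example: -40 means 40% of the starting cells died.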 Activity calls are given as the source filed them. How the source made its calls: active means growth percent below 10; inactive means the rest.

What was measured:
Experiment in all cases: NCI-60 one-dose screen, 48 h (100 = growth as untreated, 0 = no growth, -100 = all killed)
Conditions in all cases: 10 µM unless noted
DU-145 prostate = test system: DU-145 prostate
K-562 leukemia = test system: K-562 leukemia
MALME-3M melanoma = test system: MALME-3M melanoma
MDA-MB-231 breast = test system: MDA-MB-231 breast
SF-268 CNS = test system: SF-268 CNS
SF-539 CNS = test system: SF-539 CNS
UACC-257 melanoma = test system: UACC-257 melanoma
M14 melanoma = test system: M14 melanoma
HCT-15 colon = test system: HCT-15 colon
HT29 colon = test system: HT29 colon
SNB-75 CNS = test system: SNB-75 CNS
SNB-19 CNS = test system: SNB-19 CNS
PC-3 prostate = test system: PC-3 prostate
SK-MEL-5 melanoma = test system: SK-MEL-5 melanoma
UACC-62 melanoma = test system: UACC-62 melanoma
LOX IMVI melanoma = test system: LOX IMVI melanoma
SK-MEL-28 melanoma = test system: SK-MEL-28 melanoma
RXF 393 renal = test system: RXF 393 renal
SF-295 CNS = test system: SF-295 CNS
U251 CNS = test system: U251 CNS

Measured: growth

COC1C/C(=N\O)C2OC(c3ccccc3)OCC2O1 (stereo not drawn)
inactive: DU-145 prostate 109% | K-562 leukemia 97.3% | MALME-3M melanoma 100% | MDA-MB-231 breast 105% | SF-268 CNS 109% | SF-539 CNS 101% | UACC-257 melanoma 68.1% | M14 melanoma 104% | HCT-15 colon 97.8% | HT29 colon 113% | SNB-75 CNS 66.1% | SNB-19 CNS 94.3% | PC-3 prostate 100% | SK-MEL-5 melanoma 102% | UACC-62 melanoma 96.5% | LOX IMVI melanoma 101% | SK-MEL-28 melanoma 101%

Cc1ccc(Nc2c(C(N)=O)cnc3ccc(-c4csc(N)n4)cc23)cc1
inactive: DU-145 prostate 103% | K-562 leukemia 113% | MDA-MB-231 breast 98.8% | RXF 393 renal 98.3% | SF-268 CNS 106% | SF-295 CNS 98.7% | SF-539 CNS 92% | UACC-257 melanoma 101% | M14 melanoma 98.6% | HCT-15 colon 98.7% | HT29 colon 103% | SNB-75 CNS 96.9% | SNB-19 CNS 102% | PC-3 prostate 97.6% | SK-MEL-5 melanoma 96.7% | UACC-62 melanoma 102% | SK-MEL-28 melanoma 101%

Cc1cc(Nc2nc(N3CCOCC3)nc3ccccc23)n[nH]1
inactive: DU-145 prostate 75.2% | K-562 leukemia 56.3% | MALME-3M melanoma 66.4% | MDA-MB-231 breast 84.9% | SF-268 CNS 63.8% | SF-295 CNS 73.4% | UACC-257 melanoma 76% | M14 melanoma 45.8% | HCT-15 colon 38.7% | HT29 colon 68.4% | SNB-19 CNS 93.2% | PC-3 prostate 59.9% | SK-MEL-5 melanoma 79.9% | UACC-62 melanoma 45.7% | LOX IMVI melanoma 63.3% | SK-MEL-28 melanoma 72.2%
active: SNB-75 CNS -15.3%

CC1=N/C(=C\c2cccc(Br)c2)C(=O)O1
inactive: DU-145 prostate 109% | MALME-3M melanoma 98.8% | MDA-MB-231 breast 105% | RXF 393 renal 112% | SF-268 CNS 98.6% | SF-295 CNS 108% | SF-539 CNS 115% | UACC-257 melanoma 80.6% | M14 melanoma 104% | HCT-15 colon 104% | HT29 colon 108% | SNB-75 CNS 97.7% | PC-3 prostate 101% | SK-MEL-5 melanoma 100% | UACC-62 melanoma 104% | LOX IMVI melanoma 100% | SK-MEL-28 melanoma 114%

C[C@@H]1CC[C@@H]2[C@@H]1[C@H](OC(=O)/C=C/c1ccccc1)[C@]1(c3ccccc3)C[C@@H](OC(=O)CO)[C@@]2(C)O1
inactive: DU-145 prostate 102% | MALME-3M melanoma 108% | MDA-MB-231 breast 97.2% | RXF 393 renal 60.6% | SF-268 CNS 52.5% | SF-295 CNS 96.4% | SF-539 CNS 102% | UACC-257 melanoma 86% | M14 melanoma 105% | HCT-15 colon 97.7% | HT29 colon 92.2% | SNB-75 CNS 90.2% | SNB-19 CNS 96% | PC-3 prostate 80.5% | SK-MEL-5 melanoma 94.8% | UACC-62 melanoma 75.4% | LOX IMVI melanoma 97.8% | SK-MEL-28 melanoma 101%

COc1ccc2nc3cc(Cl)ccc3c(N3CCN(c4ccnc(N5CCOCC5)n4)CC3)c2c1
inactive: DU-145 prostate 24.2% | MALME-3M melanoma 80.3% | MDA-MB-231 breast 45.1% | SF-268 CNS 45.3% | SF-295 CNS 88.7% | UACC-257 melanoma 76.9% | M14 melanoma 86.6% | SNB-75 CNS 66.8% | SNB-19 CNS 95.5% | U251 CNS 64.2% | PC-3 prostate 67.2% | SK-MEL-5 melanoma 88.4% | UACC-62 melanoma 91.9% | SK-MEL-28 melanoma 35.9%
active: RXF 393 renal 8.55% | HCT-15 colon 8.96% | HT29 colon -18.2% | LOX IMVI melanoma -59%

O=C(Cn1cc(CN2C(=O)c3ccccc3S2(=O)=O)nn1)Nc1ccc([N+](=O)[O-])cc1Cl
inactive: DU-145 prostate 105% | MALME-3M melanoma 101% | MDA-MB-231 breast 90% | RXF 393 renal 110% | SF-268 CNS 100% | SF-295 CNS 108% | SF-539 CNS 101% | UACC-257 melanoma 98.6% | M14 melanoma 106% | HCT-15 colon 102% | HT29 colon 108% | SNB-75 CNS 97.4% | SNB-19 CNS 98.2% | PC-3 prostate 95.4% | SK-MEL-5 melanoma 99.7% | UACC-62 melanoma 81.8% | LOX IMVI melanoma 92.1% | SK-MEL-28 melanoma 97%

Cn1cc(-c2ccc(-c3cn(C)c4ncccc34)[nH]2)c2cccnc21
inactive: DU-145 prostate 94.2% | MALME-3M melanoma 86.5% | MDA-MB-231 breast 63.8% | RXF 393 renal 10.6% | SF-268 CNS 45.9% | SF-295 CNS 86.3% | UACC-257 melanoma 64.6% | M14 melanoma 76.2% | HCT-15 colon 50.4% | HT29 colon 97.6% | SNB-75 CNS 59.7% | LOX IMVI melanoma 21.8% | SK-MEL-28 melanoma 84.8%
active: U251 CNS -44.1% | PC-3 prostate -29.9% | SK-MEL-5 melanoma 9.47% | UACC-62 melanoma -4.05%

NCCN1CCN(c2nccc(-c3ccc4ccccc4c3)n2)CC1
active: SF-539 CNS -4.96% | M14 melanoma -66.8% | HCT-15 colon 4.28% | HT29 colon -33.6% | UACC-62 melanoma -65.3% | LOX IMVI melanoma -64.8% | SK-MEL-28 melanoma -43.4%
inactive: DU-145 prostate 84.6% | MALME-3M melanoma 60.3% | MDA-MB-231 breast 23.8% | RXF 393 renal 43.1% | SF-268 CNS 63.8% | SF-295 CNS 90.1% | UACC-257 melanoma 68.4% | SNB-75 CNS 82.1% | SNB-19 CNS 63.9% | PC-3 prostate 45.6% | SK-MEL-5 melanoma 54.9%

CN(C)CCOc1ccc(-c2nc3ccc(-c4nc5ccc(N6CCN(C)CC6)cc5[nH]4)cc3[nH]2)cc1
active: UACC-62 melanoma 2.8%
inactive: DU-145 prostate 82.4% | MALME-3M melanoma 24.1% | MDA-MB-231 breast 73.4% | RXF 393 renal 48.3% | SF-268 CNS 65.8% | SF-295 CNS 54.6% | SF-539 CNS 49.8% | UACC-257 melanoma 41.2% | M14 melanoma 51.3% | HCT-15 colon 101% | HT29 colon 42.4% | SNB-75 CNS 89.8% | SNB-19 CNS 69.4% | PC-3 prostate 76.2% | SK-MEL-5 melanoma 37.5% | LOX IMVI melanoma 67.9% | SK-MEL-28 melanoma 45.3%

Oc1ccc(Nc2nccc(-c3ccc4ccccc4c3)n2)cc1
inactive: DU-145 prostate 55.5% | MALME-3M melanoma 59.8% | MDA-MB-231 breast 30.5% | RXF 393 renal 60.3% | SF-268 CNS 47.4% | SF-295 CNS 61.4% | SF-539 CNS 37% | UACC-257 melanoma 26.7% | M14 melanoma 11.1% | HCT-15 colon 16.9% | HT29 colon 39.3% | SNB-75 CNS 36% | SNB-19 CNS 50.9% | PC-3 prostate 48.6% | SK-MEL-5 melanoma 39.8% | LOX IMVI melanoma 27.1% | SK-MEL-28 melanoma 50.6%

CN(C)CC(=O)Nc1ccc(Cn2nnc3c2C(=O)c2nnn(Cc4ccc(NC(=O)CN(C)C)cc4)c2C3=O)cc1
active: DU-145 prostate -96.2% | MALME-3M melanoma -81.2% | MDA-MB-231 breast -14.2% | RXF 393 renal -77.4% | SF-268 CNS -49.1% | SF-295 CNS -87.4% | UACC-257 melanoma -71.1% | M14 melanoma -89.4% | HCT-15 colon 1.94% | HT29 colon -52.5% | SNB-75 CNS -92.8% | SNB-19 CNS -75.1% | U251 CNS -82.1% | PC-3 prostate 1.37% | SK-MEL-5 melanoma -95% | UACC-62 melanoma -66.1% | LOX IMVI melanoma -30.6% | SK-MEL-28 melanoma -47.5%

O=C(/C=C/c1cccc(Br)c1)c1ccccc1
inactive: DU-145 prostate 92.1% | MALME-3M melanoma 99.3% | MDA-MB-231 breast 92.7% | RXF 393 renal 89.9% | SF-268 CNS 89% | SF-295 CNS 94.9% | SF-539 CNS 103% | UACC-257 melanoma 81.7% | M14 melanoma 91.1% | HCT-15 colon 76.6% | HT29 colon 67.9% | SNB-75 CNS 88.4% | SNB-19 CNS 96% | PC-3 prostate 68.1% | SK-MEL-5 melanoma 92.3% | UACC-62 melanoma 92.6% | LOX IMVI melanoma 78.2% | SK-MEL-28 melanoma 100%

CC(C)CC(CC1=CCC2CC1C2(C)C)C1=C(O)C(C)(C)C(=O)C(C)(C)C1=O (stereo not drawn)
inactive: DU-145 prostate 33.6% | MALME-3M melanoma 13.9% | SF-268 CNS 21.4% | SF-539 CNS 17% | M14 melanoma 20.3% | HCT-15 colon 13.5% | SNB-75 CNS 19.7% | SNB-19 CNS 16% | SK-MEL-28 melanoma 28.8%
active: MDA-MB-231 breast -6.26% | RXF 393 renal 7.5% | SF-295 CNS -24.3% | UACC-257 melanoma -23.2% | HT29 colon 1.62% | PC-3 prostate 5.09% | SK-MEL-5 melanoma -31.2% | UACC-62 melanoma 9.64% | LOX IMVI melanoma 6%

CSc1nc(NCCCNc2ccnc3cc(Cl)ccc23)cc(-c2ccccc2)n1
active: M14 melanoma -42.5% | HT29 colon 9.09% | SK-MEL-28 melanoma -52.2%
inactive: DU-145 prostate 81.3% | MALME-3M melanoma 56.9% | MDA-MB-231 breast 45.4% | RXF 393 renal 60.9% | SF-268 CNS 67.9% | SF-295 CNS 56.9% | UACC-257 melanoma 68.1% | HCT-15 colon 46.2% | SNB-75 CNS 56.9% | SNB-19 CNS 91.9% | U251 CNS 53.3% | SK-MEL-5 melanoma 52.6% | UACC-62 melanoma 91% | LOX IMVI melanoma 31.2%

O=C1C=CC(=O)c2c1nc1n2CCCC1
active: MALME-3M melanoma -71.2%
inactive: DU-145 prostate 63.2% | MDA-MB-231 breast 89.9% | RXF 393 renal 96.5% | SF-268 CNS 83.5% | SF-295 CNS 95.8% | SF-539 CNS 74.9% | UACC-257 melanoma 84.8% | M14 melanoma 29.9% | HCT-15 colon 103% | HT29 colon 35.5% | SNB-75 CNS 131% | SNB-19 CNS 63.9% | PC-3 prostate 89.7% | SK-MEL-5 melanoma 22% | UACC-62 melanoma 71.4% | SK-MEL-28 melanoma 68.3%

CC[C@H](Nc1cc(C)nc(N)n1)c1nc2cccc(NCc3ccc(C(=O)NO)cc3)c2c(=O)n1-c1ccccc1
inactive: DU-145 prostate 36.4% | MALME-3M melanoma 37.6% | SF-268 CNS 27.6% | SF-295 CNS 64.2% | UACC-257 melanoma 12.3% | M14 melanoma 16.3% | HCT-15 colon 92.5% | HT29 colon 10.2% | SNB-75 CNS 15.7% | PC-3 prostate 12.4% | SK-MEL-5 melanoma 30%
active: MDA-MB-231 breast 0.273% | RXF 393 renal -6% | SF-539 CNS -20.6% | SNB-19 CNS -40.3% | UACC-62 melanoma 9.65% | LOX IMVI melanoma -57.9% | SK-MEL-28 melanoma 5.53%
